# From the supplement of paper PMC8728848
# About 410 targets per protein were measured; listed, in parts, are those with the strongest signals and a random draw of the rest.
# B1: EPL1 (Trichoderma atroviride), A0PCX2 (protein)
# chain: MQLSNLFKLALFTAAVSADTVSYDTGYDDASRSLTVVSCSDGTNGLITRYHWQTQGQIPRFPYIGGAQAVAGWNSPNCGTCWKLTYSGKTIYVLAIDHTAAGFNIGLDAMNALTNGNAVALGRVSATASQVAVSNCGL
# Columns and labels:
# Test in all cases: glycan array binding signal (z-score within array); higher = stronger binding
# Conditions in all cases: glycan notation: IUPAC condensed, linker removed
# [1] = target: Fuc(a1-2)Gal(b1-3)GlcNAc6S
# In short: (§1)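 Columns mapping to the same glycan were averaged after glycan names were converted to IUPAC-condensed notation. The data come from 3228 arrays in the Consortium for Functional Glycomics database, limited to those with an available protein sequence. Binding is reported as a within-array Z-score averaged across arrays of one protein sequence and across linkers.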
# [2] = target: Fuc(a1-2)Gal(b1-3)[Fuc(a1-4)]GlcNAc(b1-3)[Fuc(a1-3)[Gal(b1-4)]GlcNAc(b1-6)]Gal(b1-4)Glc
# In short: as §1
# [3] = target: Fuc(a1-2)Gal(b1-4)GlcNAc(b1-3)Gal(b1-4)GlcNAc(b1-2)Man(a1-3)[Fuc(a1-2)Gal(b1-4)GlcNAc(b1-3)Gal(b1-4)GlcNAc(b1-2)Man(a1-6)]Man(b1-4)GlcNAc(b1-4)GlcNAc
# In short: as §1
# [4] = target: Fuc(a1-2)Gal(b1-4)[Fuc(a1-3)]GlcNAc
# In short: as §1
# [5] = target: Fuc(a1-2)Gal6S(b1-3)GlcNAc
# In short: as §1
# [6] = target: Fuc(a1-2)[Gal(a1-3)]Gal(b1-3)GlcNAc(b1-2)Man(a1-3)[Fuc(a1-2)[Gal(a1-3)]Gal(b1-3)GlcNAc(b1-2)Man(a1-6)]Man(b1-4)GlcNAc(b1-4)[Fuc(a1-6)]GlcNAc
# In short: as §1
# [7] = target: Fuc(a1-2)[GalNAc(a1-3)]Gal(b1-4)[Fuc(a1-3)]GlcNAc(b1-3)GalNAc
# In short: as §1
# [8] = target: Fuc(a1-2)[GalNAc(b1-3)]Gal
# In short: as §1
# [9] = target: Fuc(a1-3)[Gal(b1-4)]GlcNAc(b1-2)Man
# In short: as §1
# [10] = target: Fuc(a1-3)[GalNAc(b1-4)]GlcNAc
# In short: as §1
# [11] = target: Fuc(a1-3)[GalNAc(b1-4)]GlcNAc6S
# In short: as §1
# Fuc(a1-4)GlcNAc = target: Fuc(a1-4)GlcNAc
# In short: as §1
# [12] = target: Gal(a1-3)Gal(b1-4)GlcNAc(b1-2)Man(a1-3)[Gal(a1-3)Gal(b1-4)GlcNAc(b1-2)Man(a1-6)]Man(b1-4)GlcNAc(b1-4)GlcNAc
# In short: as §1
# [13] = target: Gal(a1-3)Gal(b1-4)[Fuc(a1-3)]GlcNAc(b1-2)Man(a1-3)[Gal(a1-3)Gal(b1-4)[Fuc(a1-3)]GlcNAc(b1-2)Man(a1-6)]Man(b1-4)GlcNAc(b1-4)GlcNAc
# In short: as §1
# Gal(a1-3)GalNAc = target: Gal(a1-3)GalNAc
# In short: as §1
# [14] = target: Gal(b1-3)GlcNAc(b1-3)Gal(b1-4)Glc
# In short: as §1
# [15] = target: Gal(b1-3)GlcNAc(b1-3)Gal(b1-4)GlcNAc
# In short: as §1
# [16] = target: Gal(b1-3)GlcNAc(b1-3)Gal(b1-4)GlcNAc(b1-2)[Gal(b1-3)GlcNAc(b1-3)Gal(b1-4)GlcNAc(b1-6)]Man(a1-6)[Gal(b1-3)GlcNAc(b1-3)Gal(b1-4)GlcNAc(b1-2)Man(a1-3)]Man(b1-4)GlcNAc(b1-4)[Fuc(a1-6)]GlcNAc
# In short: as §1
# [17] = target: Gal(b1-3)[Fuc(a1-4)]GlcNAc(b1-6)GalNAc
# In short: as §1
# [18] = target: Gal(b1-4)GlcNAc(b1-2)[Gal(b1-4)GlcNAc(b1-4)]Man(a1-3)[Gal(b1-4)GlcNAc(b1-2)[Gal(b1-4)GlcNAc(b1-6)]Man(a1-6)]Man(b1-4)GlcNAc(b1-4)GlcNAc
# In short: as §1
# [19] = target: Gal(b1-4)GlcNAc(b1-3)Gal(b1-3)GlcNAc
# In short: as §1
# [20] = target: Gal(b1-4)GlcNAc(b1-3)Gal(b1-4)Glc
# In short: as §1
# [21] = target: Gal(b1-4)GlcNAc(b1-3)Gal(b1-4)GlcNAc(b1-3)Gal(b1-4)GlcNAc
# In short: as §1
# Gal3S(b1-3)GlcNAc = target: Gal3S(b1-3)GlcNAc
# In short: as §1
# Gal3S(b1-4)GlcNAc = target: Gal3S(b1-4)GlcNAc
# In short: as §1
# [22] = target: Gal3S(b1-4)[Fuc(a1-3)]GlcNAc
# In short: as §1
# Gal4S(b1-4)GlcNAc = target: Gal4S(b1-4)GlcNAc
# In short: as §1
# GalNAc(b1-4)GlcNAc = target: GalNAc(b1-4)GlcNAc
# In short: as §1
# [23] = target: GlcNAc(a1-4)Gal(b1-3)GlcNAc
# In short: as §1
# [24] = target: GlcNAc(a1-6)Gal(b1-4)GlcNAc
# In short: as §1
# [25] = target: GlcNAc(b1-2)[GlcNAc(b1-6)]Man(a1-6)[GlcNAc(b1-4)][GlcNAc(b1-2)Man(a1-3)]Man(b1-4)GlcNAc(b1-4)GlcNAc
# In short: as §1
# [26] = target: GlcNAc(b1-3)Gal(b1-4)GlcNAc(b1-3)Gal(b1-4)GlcNAc(b1-2)Man(a1-3)[GlcNAc(b1-3)Gal(b1-4)GlcNAc(b1-3)Gal(b1-4)GlcNAc(b1-2)Man(a1-6)]Man(b1-4)GlcNAc(b1-4)GlcNAc
# In short: as §1
# [27] = target: GlcNAc(b1-3)Gal(b1-4)GlcNAc(b1-3)Gal(b1-4)GlcNAc(b1-3)Gal(b1-4)GlcNAc(b1-2)Man(a1-3)[GlcNAc(b1-3)Gal(b1-4)GlcNAc(b1-3)Gal(b1-4)GlcNAc(b1-3)Gal(b1-4)GlcNAc(b1-2)Man(a1-6)]Man(b1-4)GlcNAc(b1-4)[Fuc(a1-6)]GlcNAc
# In short: as §1
# [28] = target: GlcNAc(b1-3)Gal(b1-4)GlcNAc(b1-3)Gal(b1-4)GlcNAc(b1-3)Gal(b1-4)GlcNAc(b1-2)[GlcNAc(b1-3)Gal(b1-4)GlcNAc(b1-3)Gal(b1-4)GlcNAc(b1-3)Gal(b1-4)GlcNAc(b1-6)]Man(a1-6)[GlcNAc(b1-3)Gal(b1-4)GlcNAc(b1-3)Gal(b1-4)GlcNAc(b1-3)Gal(b1-4)GlcNAc(b1-2)Man(a1-3)]Man(b1-4)GlcNAc(b1-4)[Fuc(a1-6)]GlcNAc
# In short: as §1
# [29] = target: Man(a1-2)Man(a1-2)Man(a1-3)Man
# In short: as §1
# MurNAc(b1-4)GlcNAc = target: MurNAc(b1-4)GlcNAc
# In short: as §1
# [30] = target: Neu5Ac(a2-3)Gal(b1-3)GlcNAc(b1-2)Man
# In short: as §1
# [31] = target: Neu5Ac(a2-3)Gal(b1-4)GlcNAc(b1-2)Man(a1-3)[GlcNAc(b1-4)][Neu5Ac(a2-3)Gal(b1-4)GlcNAc(b1-2)Man(a1-6)]Man(b1-4)GlcNAc(b1-4)GlcNAc
# In short: as §1
# [32] = target: Neu5Ac(a2-3)Gal(b1-4)GlcNAc(b1-6)[Neu5Ac(a2-3)Gal(b1-3)]GalNAc
# In short: as §1
# [33] = target: Neu5Ac(a2-3)Gal(b1-4)[Fuc(a1-3)]GlcNAc(b1-2)Man
# In short: as §1
# [34] = target: Neu5Ac(a2-3)Gal(b1-4)[Fuc(a1-3)]GlcNAc(b1-3)GalNAc
# In short: as §1
# [35] = target: Neu5Ac(a2-3)Gal(b1-4)[Fuc(a1-3)]GlcNAc(b1-6)[Neu5Ac(a2-3)Gal(b1-3)]GalNAc
# In short: as §1
# [36] = target: Neu5Ac(a2-3)GalNAc(b1-4)GlcNAc
# In short: as §1
# Neu5Ac(a2-6)Gal = target: Neu5Ac(a2-6)Gal
# In short: as §1
# [37] = target: Neu5Ac(a2-6)Gal(b1-4)GlcNAc(b1-2)Man(a1-3)[GlcNAc(b1-2)Man(a1-6)]Man(b1-4)GlcNAc(b1-4)GlcNAc
# In short: as §1
# [38] = target: Neu5Ac(a2-6)Gal(b1-4)GlcNAc(b1-2)Man(a1-6)[GlcNAc(b1-2)Man(a1-3)]Man(b1-4)GlcNAc(b1-4)GlcNAc
# In short: as §1
# [39] = target: Neu5Ac(a2-6)Gal(b1-4)GlcNAc(b1-2)Man(a1-6)[Man(a1-3)]Man(b1-4)GlcNAc(b1-4)GlcNAc
# In short: as §1
# [40] = target: Neu5Ac(a2-6)Gal(b1-4)GlcNAc(b1-3)Gal(b1-4)GlcNAc(b1-3)Gal(b1-4)GlcNAc(b1-2)Man(a1-3)[Neu5Ac(a2-6)Gal(b1-4)GlcNAc(b1-3)Gal(b1-4)GlcNAc(b1-3)Gal(b1-4)GlcNAc(b1-2)Man(a1-6)]GalNAc
# In short: as §1
# [41] = target: Neu5Ac(a2-6)Gal(b1-4)GlcNAc(b1-3)Gal(b1-4)[Fuc(a1-3)]GlcNAc(b1-3)Gal(b1-4)[Fuc(a1-3)]GlcNAc
# In short: as §1
# [42] = target: Neu5Ac(a2-6)Gal(b1-4)GlcNAc6S
# In short: as §1
# Neu5Gc(a2-3)Gal(b1-4)Glc = target: Neu5Gc(a2-3)Gal(b1-4)Glc
# In short: as §1
# [43] = target: Neu5Gc(a2-3)Gal(b1-4)GlcNAc(b1-3)Gal(b1-4)GlcNAc(b1-2)Man(a1-3)[Neu5Gc(a2-3)Gal(b1-4)GlcNAc(b1-3)Gal(b1-4)GlcNAc(b1-2)Man(a1-6)]Man(b1-4)GlcNAc(b1-4)GlcNAc
# In short: as §1
# [44] = target: Neu5Gc(a2-8)Neu5Ac(a2-3)Gal(b1-4)GlcNAc
# In short: as §1
binder,measurement,setting,value
B1,glycan array binding signal (z-score),[1],-0.466
same,glycan array binding signal (z-score),[2],-0.315
same,glycan array binding signal (z-score),[3],-0.05
same,glycan array binding signal (z-score),[4],0.212
same,glycan array binding signal (z-score),[5],-0.249
same,glycan array binding signal (z-score),[6],0.105
same,glycan array binding signal (z-score),[7],21.1
same,glycan array binding signal (z-score),[8],-0.54
same,glycan array binding signal (z-score),[9],0.185
same,glycan array binding signal (z-score),[10],0.203
same,glycan array binding signal (z-score),[11],-0.245
same,glycan array binding signal (z-score),Fuc(a1-4)GlcNAc,3.1
same,glycan array binding signal (z-score),[12],0.847
same,glycan array binding signal (z-score),[13],0.929
same,glycan array binding signal (z-score),Gal(a1-3)GalNAc,-0.034
same,glycan array binding signal (z-score),[14],1.82
same,glycan array binding signal (z-score),[15],-0.163
same,glycan array binding signal (z-score),[16],0.678
same,glycan array binding signal (z-score),[17],-0.249
same,glycan array binding signal (z-score),[18],0.128
same,glycan array binding signal (z-score),[19],-0.08
same,glycan array binding signal (z-score),[20],-0.362
same,glycan array binding signal (z-score),[21],0.071
same,glycan array binding signal (z-score),Gal3S(b1-3)GlcNAc,0.668
same,glycan array binding signal (z-score),Gal3S(b1-4)GlcNAc,0.311
same,glycan array binding signal (z-score),[22],-0.154
same,glycan array binding signal (z-score),Gal4S(b1-4)GlcNAc,0.422
same,glycan array binding signal (z-score),GalNAc(b1-4)GlcNAc,1.34
same,glycan array binding signal (z-score),[23],0.056
same,glycan array binding signal (z-score),[24],-0.234
same,glycan array binding signal (z-score),[25],-0.514
same,glycan array binding signal (z-score),[26],0.862
same,glycan array binding signal (z-score),[27],0.866
same,glycan array binding signal (z-score),[28],0.127
same,glycan array binding signal (z-score),[29],-0.108
same,glycan array binding signal (z-score),MurNAc(b1-4)GlcNAc,-0.51
same,glycan array binding signal (z-score),[30],-0.068
same,glycan array binding signal (z-score),[31],-0.469
same,glycan array binding signal (z-score),[32],-0.379
same,glycan array binding signal (z-score),[33],-0.347
same,glycan array binding signal (z-score),[34],1.06
same,glycan array binding signal (z-score),[35],0.767
same,glycan array binding signal (z-score),[36],-0.428
same,glycan array binding signal (z-score),Neu5Ac(a2-6)Gal,-0.387
same,glycan array binding signal (z-score),[37],-0.298
same,glycan array binding signal (z-score),[38],-0.056
same,glycan array binding signal (z-score),[39],-0.436
same,glycan array binding signal (z-score),[40],0.008
same,glycan array binding signal (z-score),[41],-0.291
same,glycan array binding signal (z-score),[42],0.855
same,glycan array binding signal (z-score),Neu5Gc(a2-3)Gal(b1-4)Glc,-0.246
same,glycan array binding signal (z-score),[43],0.362
same,glycan array binding signal (z-score),[44],-0.344
